proKLK7 act: proKLK7 zymogen activators, primary screen, biochemical, fluorescence intensity | activation, % at 7 µM | purified proKLK7, EDANS-DABCYL substrate fluorescence; 100% is mature enzyme control, 0% vehicle | hit rate 0.9% among 370,000;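 active = activation above the mean of all tested compounds plus 3 SD, computed per campaign excluding outliers beyond control limits, cut at about 13% in these data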
NPR2 activator: human GC-B receptor activators, primary screen, HEK293 GC-B cells, cGMP TR-FRET, EC30 CNP. activation, % at 10 µM. Atrial natriuretic peptide receptor 2 (Homo sapiens), P20594. 0% at EC30 CNP, 100% saturating CNP. hit rate 0.11% among 370,000;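 active = activation at 10 µM reaching about 35% in either raw or pattern-adjusted values, limit read from the data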
HIF act: HIF pathway transcriptional activators, primary screen, cell-based, U2OS HRE-luciferase, luminescence. U2OS HRE-luciferase reporter; normalized: DMSO 0%, desferrioxamine 100%. activation, % at 7.5 µM (by protocol). AID 1910, 2009. hit rate 0.32% among 300,000;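 active = mean activation of at least 10% of the iron chelator positive control signal, with at least half of replicates also reaching 10%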
GC-A act: GC-A stimulated cGMP production enhancers – HEK293 GC-A cells, cGMP TR-FRET, EC30 ANP, primary screen; 0% at EC30 ANP, 100% saturating ANP; activation, % at 10 µM; hit rate 0.14% among 370,000; in the data active = activation above about 40%
proKLK7 act conf: proKLK7 zymogen activators, confirmation, biochemical, fluorescence intensity, triplicate | shares compounds with proKLK7 act | purified proKLK7, EDANS-DABCYL substrate fluorescence; scaled: vehicle 0, mature enzyme 100 | activation, % at 7 µM | hit rate 68% among 3,200;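 active = activation, as change over the incubation, above the mean of all tested compounds plus 3 SD, cut at about 13% in these data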
EDANS interfere: EDANS-DABCYL substrate optical interference, artefact control for kallikrein-7 zymogen activator project, biochemical, fluorescence intensity, high throughput; no enzyme, 4 h; solvent 0%, active enzyme control 100%; hit rate 80% among 3,200; shares compounds with proKLK7 act; AID 686952, 2013; activation, % at 7 µM;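 active = activation above the all-compound mean plus 3 SD, ignoring values outside control-based bounds, cut at about 4.8% in these data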;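 also: value is the 4 h activation minus the activation read at time zero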
K7 EDANS ctr: optically interferes with EDANS-DABCYL fluorescence, kallikrein-7 activator counter-screen. shares compounds with proKLK7 act. EDANS-DABCYL peptide fluorescence interference, no enzyme. EC50, µM. hit rate 20% among 250. AID 720493;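 active = compounds that raise the fluorescence signal in this interference counterscreen, with EC50 at or below 10 µM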;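 also: intact quenched peptide substrate alone read at 355 nm excitation and 520 nm emission; signal is fluorescence gain from T0 to T4 after four hours at room temperature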
Starred values were filed as active, the others as inactive; nt = not tested or not shown. Sampled rows, rich in hits. Any-hit rate of the full collection: about 1.3%.

SMILES	proKLK7 act	NPR2 activator	HIF act	GC-A act	proKLK7 act conf	EDANS interfere	others
Nc1nccnc1C(=O)OCc1nc2sc3c(c2c(=O)[nH]1)CCCC3	49*	-1	2	3	89*	75*	K7 EDANS ctr=6.5*
O=C(CN1CCN(C2CCCCC2)CC1)c1c[nH]c2ccccc12	0	-1	1	5	nt	nt
CN1C(=O)c2ccccc2N(C)C1c1cccc(O)c1 (stereo not given)	50*	-2	1	-1	32*	35*
CC(=O)c1ccc(NC(=O)CCc2nc3sc4c(c3c(=O)[nH]2)CCCC4)cc1	-1	-9	1	0	nt	nt
CSCC[C@H](NC(=O)Cc1c(C)c2c(cc(C)c3c(C)c(C)oc32)oc1=O)C(=O)O	-7	2	0	1	nt	nt
Cc1ccc2c(CN3CCN(CCO)CC3)cc(=O)oc2c1C	0	3	0	0	nt	nt
Nc1nonc1N/N=C\c1ccccc1	0	-10	0	-5	nt	nt
Cn1c(N)nc2nc(CCc3ccccc3)c(=O)[nH]c2c1=O	13*	1	1	3	34*	30*
Oc1ccccc1C=Nc1ccccc1-c1nc2ccccc2[nH]1	77*	-1	3	-14	-386	-354
O=C(OC12CCCN(C1)/C(=C/c1ccncc1)C2)c1ccccc1 (stereo not given)	0	-1	nt	0	nt	nt
CCOC(=O)c1c[nH]c2ccc3ccccc3c2c1=O	0	-7	-2	1	nt	nt
COC(=O)C1=CN(C2CC2)C=C(C(=O)OC)C1c1ccccc1OC	37*	5	0	-2	78*	78*
S=c1[nH]nc(-c2ccccc2)n1/N=C/c1cccs1	nt	nt	0	nt	nt	nt
C=CCN(CC=C)Cc1c(O)ccc2c1oc(=O)c1ccccc12	1	-4	0	-6	nt	nt
Cc1ccccc1C1N=C2Oc3ccccc3C=C2C(=O)N1 (stereo not given)	35*	2	nt	7	72*	73*
CC(=O)N1CCc2cc(S(=O)(=O)NCCC(=O)N(C)C3CCCCC3)ccc21	0	1	nt	1	nt	nt
Cc1c(C)c2ccc(O)c(CN3CCCC3)c2oc1=O	61*	-5	-4	2	64*	66*
O=C(Cn1ncc(N2CCOCC2)c(Cl)c1=O)c1ccc(Cl)cc1	-1	nt	1	nt	nt	nt
CCCCN(C)C(=O)CNc1nnnn1-c1ccccc1	-1	0	nt	3	nt	nt
C=CCN1C(=O)[C@@H](CC(=O)N2CCN(C(=O)c3ccco3)CC2)[C@]2(C(=O)OCC)CCCCC/C=C/12	1	3	nt	1	nt	nt
COc1ccc(C2=NS(=O)(=O)N(C)C(C(=O)NC3CCCCC3)=C2)cc1OC	13*	-8	0	-1	1	1

Compound activity from PubChem BioAssay.
